The panel holds about 83,000 compounds, 20% with a hit somewhere; the sample as a whole holds those more often.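 Percent growth is the endpoint: 0 to 100 indicates growth inhibition (40 means 60% inhibition), 0 means no net growth, and negative values indicate cell death.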 Unmarked numbers belong to inactive results. Active and inactive are the calls of the source. How the source made its calls: active means growth percent below 10; inactive means the rest.
Legend:
Assay in all cases: NCI-60 one-dose screen, 48 h (100 = growth as untreated, 0 = no growth, -100 = all killed)
Conditions in all cases: 10 µM unless noted
NCI-H23 lung = system: NCI-H23 lung
NCI-H322M lung = system: NCI-H322M lung
HOP-62 NSCLC = system: HOP-62 NSCLC
NCI-H460 lung = system: NCI-H460 lung
HOP-92 NSCLC = system: HOP-92 NSCLC
A549/ATCC NSCLC = system: A549/ATCC NSCLC
786-0 renal = system: 786-0 renal
COLO 205 colon = system: COLO 205 colon
DU-145 prostate = system: DU-145 prostate
K-562 leukemia = system: K-562 leukemia
MALME-3M melanoma = system: MALME-3M melanoma
MDA-MB-231 breast = system: MDA-MB-231 breast
RXF 393 renal = system: RXF 393 renal
SF-268 CNS = system: SF-268 CNS
SF-295 CNS = system: SF-295 CNS
SF-539 CNS = system: SF-539 CNS
UACC-257 melanoma = system: UACC-257 melanoma
M14 melanoma = system: M14 melanoma

| SMILES | growth (NCI-H23 lung) | growth (NCI-H322M lung) | growth (HOP-62 NSCLC) | growth (NCI-H460 lung) | growth (HOP-92 NSCLC) | growth (A549/ATCC NSCLC) | growth (786-0 renal) | growth (COLO 205 colon) | growth (DU-145 prostate) | growth (K-562 leukemia) | growth (MALME-3M melanoma) | growth (MDA-MB-231 breast) | growth (RXF 393 renal) | growth (SF-268 CNS) | growth (SF-295 CNS) | growth (SF-539 CNS) | growth (UACC-257 melanoma) | growth (M14 melanoma) |
| --- | --- | --- | --- | --- | --- | --- | --- | --- | --- | --- | --- | --- | --- | --- | --- | --- | --- | --- |
| Cc1ccc2nc(NC(=O)CSC(=S)N3CCN(Cc4ccccc4)CC3)sc2c1 | 1.13% (active) | -71.8% (active) | -59.1% (active) | -70.9% (active) | -55.4% (active) | 1.71% (active) | -21.1% (active) | -63.3% (active) | -96.9% (active) | 11.8% | -58% (active) | -7.45% (active) | -58% (active) | -14.9% (active) | -13.1% (active) | 1.99% (active) | -63.4% (active) | -56.7% (active) |
| COc1cc(-c2nc(SC(C)C)nc(Nc3cccc(C)c3)c2C#N)cc(OC)c1OC | 103% | 107% | 103% | 108% | 106% | 91% | 109% | 109% | 109% | 99.5% | 108% | 99.2% | 127% | 107% | 101% | 107% | 98.9% | 108% |
| CCCCCn1c(=N)n(CC(O)COc2cccc(C)c2)c2ccccc21 (centres undefined) | 7.8% (active) | 14% | 17.9% | 0.388% (active) | -10.9% (active) | 7.6% (active) | 32.6% | 87.2% | 10.4% | 6.52% (active) | -6.7% (active) | 22.8% | 15.5% | 25.6% | -27.4% (active) | -14.7% (active) | -19.6% (active) | 15.9% |
| CCC(=O)Nc1nnc(Cc2ccc(OC)c(OC)c2)s1 | 60.4% | 24.9% | -67.2% (active) | -43.7% (active) | 32.6% | -55% (active) | 9.21% (active) | 28.2% | -49.6% (active) | 2.4% (active) | -46.3% (active) | 1.66% (active) | -32.9% (active) | -14% (active) | -78.7% (active) | -74.1% (active) | -26.3% (active) | 22.7% |
| Cc1c(C(=O)Nc2nc(-c3ccccc3)cs2)nnn1-c1ccccc1Br | 28.7% [50 µM] | 79.5% [50 µM] | 94.7% [50 µM] | 45.2% [50 µM] | 57.4% [50 µM] | 30.9% [50 µM] | 66.7% [50 µM] | 42.3% [50 µM] | 51.8% [50 µM] | 20.3% [50 µM] | 17.5% [50 µM] | 44% [50 µM] | 76.4% [50 µM] | 61.5% [50 µM] | 31.2% [50 µM] | 63.8% [50 µM] | 13.2% [50 µM] | 43.1% [50 µM] |
| O=c1c2c(=NCCN3CCCC3)cc3c(=O)n(CCCN4CCOCC4)c(=O)c4ccc(c(O)n1CCCN1CCOCC1)c2c4-3 | -49% (active) | -10.8% (active) | -17.3% (active) | -8.16% (active) | -4.88% (active) | 6.22% (active) | 1.28% (active) | -55.8% (active) | 2.23% (active) | 3.73% (active) | -70.7% (active) | -24.5% (active) | -66.3% (active) | -26.8% (active) | 1.07% (active) | -53.9% (active) | -14.3% (active) | -73.4% (active) |
| CCN1CCN(c2ccc(Nc3ncc4ccc5ncn(C(C)C)c5c4n3)nc2)CC1 | -26.1% (active) | 1.51% (active) | -7.69% (active) | -30.3% (active) | 13.9% | 9.87% (active) | 9.21% (active) | -40.4% (active) | -22.7% (active) | 9.12% (active) | -34% (active) | 0.653% (active) | -85.4% (active) | -34.2% (active) | -17.8% (active) | -75.8% (active) | 0.866% (active) | -23.8% (active) |
| COc1cc(Cn2cc(F)c(=O)[nH]c2=O)cc(OC)c1 | 103% [50 µM] | 99% [50 µM] | 88.2% [50 µM] | 103% [50 µM] | 101% [50 µM] | 102% [50 µM] | 97.5% [50 µM] | 117% [50 µM] | 114% [50 µM] | 95.6% [50 µM] | 108% [50 µM] | 95.7% [50 µM] | 99.5% [50 µM] | 96.1% [50 µM] | 101% [50 µM] | 101% [50 µM] | 110% [50 µM] | 100% [50 µM] |
| Cc1ccccc1-n1nnc(C(=O)Nc2nc(-c3ccccc3)c(-c3ccccc3)s2)c1C | 76.3% [50 µM] | 84.4% [50 µM] | 84.8% [50 µM] | 73.2% [50 µM] | 62.3% [50 µM] | 65.4% [50 µM] | 87.4% [50 µM] | 92.8% [50 µM] | 87.6% [50 µM] | 53.5% [50 µM] | 80% [50 µM] | 85.3% [50 µM] | 69% [50 µM] | 69.6% [50 µM] | 80.6% [50 µM] | 77.1% [50 µM] | 61.5% [50 µM] | 78.7% [50 µM] |
| CCOC(=O)C1=C(C)N2C(=NC3=C(CCCC/C3=C\c3ccccc3)C2c2ccccc2)S1 (centres undefined) | 95.5% | 92% | 117% | 99.1% | -2.46% (active) | 99.1% | 96.6% | 117% | 105% | 99.2% | 86.7% | 107% | 88.3% | 99.2% | 74% | 99.3% |  | 95.9% |
| COc1cc(-c2nc(SC(C)C)nc(Nc3ccccc3C)c2C#N)cc(OC)c1OC | 105% | 106% | 104% | 107% | 110% | 101% | 108% | 117% | 113% | 98.6% | 104% | 102% | 120% | 106% | 102% | 103% | 113% | 104% |
| Nc1c(Br)cc(Br)cc1-c1n[nH]c(=O)[nH]c1=O | 91.3% | 109% | 93.5% | 102% | 54.6% | 113% | 100% | 102% | 114% | 102% | 98.4% | 87.4% | 103% | 104% | 98% | 92.5% |  | 101% |
| CC(C)(C)[Si](C)(C)OC1[C@@H](O[Si](C)(C)C(C)(C)C)[C@@H](CNC(=O)NC(=O)C(F)(F)F)O[C@H]1n1cnc2c(NC(=O)Nc3ccccc3)ncnc21 (some centres undefined) | 86.4% | 97.6% | 93% | 36.1% | -11.4% (active) | 51.4% | 83.1% | 91.9% | -81.2% (active) | -40.8% (active) | 74.8% | 82.7% | 104% | -29% (active) | 69.5% | 92.5% |  | 71.6% |
| Fc1c[c-]c(-c2ccccn2)c(F)c1.Fc1c[c-]c(-c2ccccn2)c(F)c1.[Cl][Pt+].[Cl][Pt+].c1ccc([PH+](C[PH+](c2ccccc2)c2ccccc2)c2ccccc2)cc1 | -6.3% (active) | 66.6% | 20.9% | 8.7% (active) | 2.42% (active) | 20.6% | 31.8% | -65.2% (active) | 22.8% | 10.2% | -41.2% (active) | -15.4% (active) | 34% | 21.9% | 17.3% | 29.5% | -0.265% (active) | 22.7% |

Reference: PubChem BioAssay (NCI)
